According to PubChem BioAssay (NCATS):
Several values for one entry are separate records, joined by “and”; a condition that tells them apart may be missing. Equal entries are not always repeated. Inconclusive results are not listed. Activity calls are given as the source filed them. Calls follow the shape of the dose curve; as a rule, active = well fitted curve in the direction sought with a large enough effect; inconclusive = small, poorly fitted or top-dose-only effect, or another doubt; inactive = no such curve, though single readings can be large; an effect the other way counts as inactive or inconclusive.

Test system: not listed separately
Experiment: Confirmatory screen NINDS Rhodamine qHTS for Zika virus inhibitors (AID 1347161); also: nearly all actives have a fitted effect of over 60% in size; also: potency is read from the fitted curve at half-maximal effect;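 as to activity change, negative = inhibition: purified Zika NS2B-NS3 protease with linked NS2B cofactor domain and Rhodamine110 peptide substrate; plate controls were no-inhibitor control for no effect and no-enzyme control for full effect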
Conditions: purified enzyme assay, Rhodamine110 substrate fluorescence, 15 min; series mostly up to 114 µM; activity change, negative = inhibition: at the top concentration
How it was run: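 Percent inhibition, normalized to uninhibited and enzyme-free controls, is fitted to a 4-parameter Hill equation. Fluorescence change comes from a 15-min cleavage of 1.5 microM bis-peptide Rhodamine110 substrate by 25 nM linked NS2B-NS3 at room temperature.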

| SMILES | activity change, negative = inhibition | Potency |
| --- | --- | --- |
| Cc1ccccc1N1C(=O)c2cc(S(N)(=O)=O)c(Cl)cc2NC1C (stereo unspecified) | -37.3% (inactive) | – |
| Cc1ccc(C(=O)Nc2ccc(S(=O)(=O)O)c3cc(S(=O)(=O)O)cc(S(=O)(=O)O)c23)cc1NC(=O)c1cccc(NC(=O)Nc2cccc(C(=O)Nc3cc(C(=O)Nc4ccc(S(=O)(=O)O)c5cc(S(=O)(=O)O)cc(S(=O)(=O)O)c45)ccc3C)c2)c1 | – | 2.24 µM (active) and 2.51 µM (active) |
| COc1cc2nc(N3CCN(C(=O)c4ccco4)CC3)nc(N)c2cc1OC | 7.11% [at 64.7 µM] (inactive) | – |
| CC1COc2c(N3CCN(C)CC3)c(F)cc3c(=O)c(C(=O)O)cn1c23 (stereo unspecified) | – | inactive |
| O=C1Cc2cc(CCN3CCN(c4nsc5ccccc45)CC3)c(Cl)cc2N1 | -15.8% (inactive) | – |
| Cc1cnc(C(=O)NCCc2ccc(S(=O)(=O)NC(=O)NC3CCCCC3)cc2)cn1 | -35.8% (inactive) | – |
| CC(C)(C)C(=O)Oc1ccc(S(=O)(=O)Nc2ccccc2C(=O)NCC(=O)O)cc1 | 15% (inactive) | – |
| O=C(c1ccc(F)cc1)C1CCN(CCn2c(=O)[nH]c3ccccc3c2=O)CC1 | 22.2% (inactive) | – |
| C[C@H]1c2cccc(O)c2C(O)=C2C(=O)[C@]3(O)C(O)=C(C(N)=O)C(=O)[C@@H](N(C)C)[C@@H]3[C@@H](O)[C@@H]21 | – | 62.1 µM (active) |
| O=c1c(O)c(-c2ccc(O)c(O)c2)oc2cc(O)cc(O)c12 | – | 50.1 µM (active) |
| Cn1ccc2cc3c(cc21)CCN3C(=O)Nc1cccnc1 | – | 62.2 µM (active) |
| CCOC(=O)Nc1ccc(NCc2ccc(F)cc2)nc1N | 14.8% (inactive) | – |

Test system: Zika virus NS2B-NS3 protease (linked)
Experiment: 384 well plate NINDS AMC confirmatory qHTS for Zika virus inhibitors (AID 1347163); also: potency is read from the fitted curve at half-maximal effect; nearly all actives have a fitted effect of over 50% in size
Conditions: Recombinant NS2B-NS3 protease, Ac-VKTGKR-AMC fluorescence; series mostly up to 100 µM; activity change, negative = inhibition: at the top concentration
From the text: Description: Assay Submitters (PI): Avindra Nath, Ph.D., National Institute of Neurological Disorders and Stroke (NINDS), Bethesda, MD Radhakrishnan Padmanabhan, Ph.D., Georgetown University (GU), Washington D.C. Zika Virus causes congenital defects, including microcephaly and is associated with Guillain-Barre syndrome, eningoencephalitis and myelitis in infected adult. […] Using a target-based approach, we hope to establish a screening paradigm to uncover novel, cell-active NS2B-NS3 protease (Zika Virus) specific inhibitors from NCATS' collection of small molecules using qHTS. […] Four assay panel was created to identify potential Zika Virus inhibitors. Namely, (1) GU unlinked NS2B-NS3 AMC tagged protease qHTS, (2) GU unlinked NS2B-NS3 Rhodamine tagged protease qHTS, (3) NINDS linked NS2B-NS3 AMC tagged protease qHTS, (4) NINDS linked NS2B-NS3 Rhodamine tagged protease qHTS. Active compounds are validated using a secondary assay in 384 well plate format. Early Translation Branch (ETB) National Center for Advancing Translational Sciences (NCATS), Rockville, MD National Institute of Health (NIH), Bethesda, Maryland
384-well NINDS AMC Assay The protease was diluted to 7.5 nM, 40.9 nM, or 82 nM in assay buffer and dispensed into a 96-well PCR plate (Applied Biosystems); 20 or 22 microL was transferred to a black 384-well assay plate (final protease concentration of 5 nM, 30 nM, or 60 nM, respectively). Compounds (3 microL, 1 microM - 10 mM, DMSO) were diluted and transferred to the assay plate (final concentrations ranged from 100 nM to 1 mM). Compounds were incubated with protease for ~15 minutes. The substrate, Ac-VKTGKR-AMC (Genscript), was dissolved in DMSO to a concentration of 6 mM and further diluted into assay buffer to a working concentration of 180 microM, then dispensed into a 384-well preparation plate (Eppendorf). A multichannel repeat pipettor was used to add 3 or 5 microL of substrate to the assay plate to give a final concentration of 30 microM. The plate was incubated in the dark at room temperature. After 25 minutes, the fluorescence intensity (excitation: 355 nm, emission: 460 nm) was measured and normalized to no-enzyme and no-inhibitor controls. Aprotinin39 (VWR) was used as an intraplate control.

| SMILES | Potency |
| --- | --- |
| Cc1ccc(C(=O)Nc2ccc(S(=O)(=O)O)c3cc(S(=O)(=O)O)cc(S(=O)(=O)O)c23)cc1NC(=O)c1cccc(NC(=O)Nc2cccc(C(=O)Nc3cc(C(=O)Nc4ccc(S(=O)(=O)O)c5cc(S(=O)(=O)O)cc(S(=O)(=O)O)c45)ccc3C)c2)c1 | 7.94 µM (active) |
| O=C(Nc1ccc([N+](=O)[O-])cc1Cl)c1cc(Cl)ccc1O | 20 µM (active) |
| C[C@H]1c2cccc(O)c2C(O)=C2C(=O)[C@]3(O)C(O)=C(C(N)=O)C(=O)[C@@H](N(C)C)[C@@H]3[C@@H](O)[C@@H]21 | 63.1 µM (active) |
| Cn1ccc2cc3c(cc21)CCN3C(=O)Nc1cccnc1 | 31.6 µM (active) and 178 µM (active) |

Test system: Zika virus NS2B-NS3 protease (linked construct)
Experiment: 384 well plate NINDS Rhodamine confirmatory qHTS for Zika virus inhibitors (AID 1347164);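 also: fluorescence from protease cleavage of Ac-LKRR-rhodamine 110 substrate; nearly all actives have a fitted effect of over 65% in size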; also: potency is read from the fitted curve at half-maximal effect;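 as to activity change, negative = inhibition: top concentration of the series differs between compounds; plate controls were no-inhibitor control for no effect and no-enzyme control for full effect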
Conditions: rhodamine-110 peptide substrate fluorescence; series mostly up to 1 mM; activity change, negative = inhibition: at the top concentration
How it was run: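 Fluorescence read at ex 485 nm/em 538 nm, 25 min after adding 10 microM Ac-LKRR-Rd substrate at room temperature in the dark; signal normalized to no-enzyme and no-inhibitor controls. Enzyme final 5, 30 or 60 nM; compounds, ~15 min preincubation.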

| SMILES | activity change, negative = inhibition | Potency |
| --- | --- | --- |
| Cc1ccc(C(=O)Nc2ccc(S(=O)(=O)O)c3cc(S(=O)(=O)O)cc(S(=O)(=O)O)c23)cc1NC(=O)c1cccc(NC(=O)Nc2cccc(C(=O)Nc3cc(C(=O)Nc4ccc(S(=O)(=O)O)c5cc(S(=O)(=O)O)cc(S(=O)(=O)O)c45)ccc3C)c2)c1 | -128% (inactive) | – |
| O=C1Cc2cc(CCN3CCN(c4nsc5ccccc45)CC3)c(Cl)cc2N1 | – | 2.82 µM (active) |
| O=C(Nc1ccc([N+](=O)[O-])cc1Cl)c1cc(Cl)ccc1O | – | 7.94 µM (active) |

Molecular target: Lysine-specific demethylase 5B (Homo sapiens) (UniProt Q9UGL1)
Sequence (Q9UGL1 whole entry, looked up): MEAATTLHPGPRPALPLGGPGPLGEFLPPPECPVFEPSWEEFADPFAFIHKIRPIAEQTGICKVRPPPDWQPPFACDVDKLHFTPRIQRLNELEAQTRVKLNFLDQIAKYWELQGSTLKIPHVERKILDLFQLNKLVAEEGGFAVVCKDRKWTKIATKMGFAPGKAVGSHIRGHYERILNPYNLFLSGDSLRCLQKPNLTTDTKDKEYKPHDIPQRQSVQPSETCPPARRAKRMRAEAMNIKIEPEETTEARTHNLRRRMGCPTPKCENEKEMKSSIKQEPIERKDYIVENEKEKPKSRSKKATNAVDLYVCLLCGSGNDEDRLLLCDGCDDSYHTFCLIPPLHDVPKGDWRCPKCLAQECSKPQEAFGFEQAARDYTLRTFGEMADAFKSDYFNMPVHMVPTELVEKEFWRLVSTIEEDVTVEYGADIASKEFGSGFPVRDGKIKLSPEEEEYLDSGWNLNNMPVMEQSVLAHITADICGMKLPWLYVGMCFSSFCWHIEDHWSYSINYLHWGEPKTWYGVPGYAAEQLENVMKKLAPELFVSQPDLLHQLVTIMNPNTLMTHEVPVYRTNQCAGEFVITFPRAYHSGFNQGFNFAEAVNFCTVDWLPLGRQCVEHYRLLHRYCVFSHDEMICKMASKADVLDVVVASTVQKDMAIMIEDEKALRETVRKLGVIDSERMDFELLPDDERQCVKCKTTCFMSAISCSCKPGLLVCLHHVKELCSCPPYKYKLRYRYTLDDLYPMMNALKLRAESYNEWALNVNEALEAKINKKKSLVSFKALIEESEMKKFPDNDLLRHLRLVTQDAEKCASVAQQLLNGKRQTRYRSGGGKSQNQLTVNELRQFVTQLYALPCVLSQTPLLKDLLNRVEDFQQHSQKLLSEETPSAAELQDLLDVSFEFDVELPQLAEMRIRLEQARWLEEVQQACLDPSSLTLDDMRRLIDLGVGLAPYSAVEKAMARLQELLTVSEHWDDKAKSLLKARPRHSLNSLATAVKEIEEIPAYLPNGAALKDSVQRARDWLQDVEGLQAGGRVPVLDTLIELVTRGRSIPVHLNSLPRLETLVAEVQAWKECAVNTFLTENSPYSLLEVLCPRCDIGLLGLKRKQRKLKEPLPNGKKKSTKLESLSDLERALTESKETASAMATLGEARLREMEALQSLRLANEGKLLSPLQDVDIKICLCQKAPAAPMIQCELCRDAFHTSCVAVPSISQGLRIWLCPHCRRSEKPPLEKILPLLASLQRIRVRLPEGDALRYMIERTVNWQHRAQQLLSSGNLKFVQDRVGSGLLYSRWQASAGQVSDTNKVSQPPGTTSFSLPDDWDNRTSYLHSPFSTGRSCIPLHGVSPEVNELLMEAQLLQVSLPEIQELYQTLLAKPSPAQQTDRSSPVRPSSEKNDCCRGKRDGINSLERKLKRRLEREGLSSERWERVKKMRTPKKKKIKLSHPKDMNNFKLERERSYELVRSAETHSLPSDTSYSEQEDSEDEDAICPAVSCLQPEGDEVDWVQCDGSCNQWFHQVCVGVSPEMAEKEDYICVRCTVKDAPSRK
Experiment: Optimization screen for KDM5B Histone Demethylases FDH coupled qHTS against the LOPAC library (AID 1347166); also: 0% is about no effect
Conditions: KDM5B demethylation, FDH-coupled NADH fluorescence (FDH is formaldehyde dehydrogenase); series mostly up to 57.5 µM; activity, negative = inhibition: at the top concentration
How it was run: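 KDM5BDeltaAP (200nM final) preincubated 10 min with compound, then 12.5uM H3K4Me3, 25uM a-ketoglutarate, ascorbate, Fe(II), NAD+ and FDH added; 50mM HEPES pH 7.5, 0.01% Tween-20. NADH fluorescence (340/450 nm) change over 30 min, room temperature.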

| SMILES | activity, negative = inhibition |
| --- | --- |
| CC(C(=O)O)c1cccc(C(=O)c2ccccc2)c1 (stereo unspecified) | -3.67% (inactive) |
| NC(=O)OCC(COC(N)=O)c1ccccc1 | -4.71% (inactive) |
| O=C(Nc1ccc([N+](=O)[O-])cc1Cl)c1cc(Cl)ccc1O | -9.22% (inactive) |
| Clc1ccc2c(c1)C(N1CCNCC1)=Nc1ccccc1O2 | -3.41% (inactive) |
| Cc1cnc(C(=O)NCCc2ccc(S(=O)(=O)NC(=O)NC3CCCCC3)cc2)cn1 | -5.77% (inactive) |
| CN1CCN2c3ccccc3Cc3ccccc3C2C1 (stereo unspecified) | -2.51% (inactive) |
| Cc1cc(C(C)(C)C)c(O)c(C)c1CC1=NCCN1 | 0.638% (inactive) |
| O=C(c1ccc(F)cc1)C1CCN(CCn2c(=O)[nH]c3ccccc3c2=O)CC1 | -19% (inactive) |
| O=C(C1CCCCC1)N1CC(=O)N2CCc3ccccc3C2C1 (stereo unspecified) | 1.91% (inactive) |
| CNCCCC12CCC(c3ccccc31)c1ccccc12 | -6.07% (inactive) |
| O=c1c(O)c(-c2ccc(O)c(O)c2)oc2cc(O)cc(O)c12 | -25.7% (inactive) |
| Cn1cnc2c1c(=O)[nH]c(=O)n2C | -6.65% (inactive) |
| O=C(CCCN1CCC(O)(c2ccc(Cl)cc2)CC1)c1ccc(F)cc1 | -6.21% (inactive) |
| COc1ccccc1OCC(O)CN1CCN(CC(=O)Nc2c(C)cccc2C)CC1 (stereo unspecified) | -4.17% (inactive) |
| Cn1ccc2cc3c(cc21)CCN3C(=O)Nc1cccnc1 | -23.1% (inactive) |
| NCCS(=O)(=O)O | -4.21% (inactive) |

Test system: not listed separately
Experiment: Vero cells viability qHTS for Zika virus inhibitors (AID 1347167); also: potency is read from the fitted curve at half-maximal effect; as to activity change, negative = cytotoxicity: % is scaled to controls: 0 for no effect and ±100 for the full control effect
Conditions: cytotoxicity counter-screen (Zika); series mostly up to 45.9 µM; activity change, negative = cytotoxicity: at the top concentration
How it was run: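 Compounds were tested in concentration series on cells grown in DMEM containing 4% FBS. After 24 to 48 hours, cellular ATP was measured by luminescence with CellTiter Glo.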

| SMILES | activity change, negative = cytotoxicity | Potency |
| --- | --- | --- |
| Cc1ccccc1N1C(=O)c2cc(S(N)(=O)=O)c(Cl)cc2NC1C (stereo unspecified) | -2.59% (inactive) | – |
| COc1cc2nc(N3CCN(C(=O)c4ccco4)CC3)nc(N)c2cc1OC | -2.47% [at 26.9 µM] (inactive) | – |
| CC1COc2c(N3CCN(C)CC3)c(F)cc3c(=O)c(C(=O)O)cn1c23 (stereo unspecified) | – | inactive |
| O=C1Cc2cc(CCN3CCN(c4nsc5ccccc45)CC3)c(Cl)cc2N1 | -4.36% (inactive) | – |
| O=C(Nc1ccc([N+](=O)[O-])cc1Cl)c1cc(Cl)ccc1O | – | 0.415 µM (active) |
| Cc1cnc(C(=O)NCCc2ccc(S(=O)(=O)NC(=O)NC3CCCCC3)cc2)cn1 | -0.829% (inactive) | – |
| CC(C)(C)C(=O)Oc1ccc(S(=O)(=O)Nc2ccccc2C(=O)NCC(=O)O)cc1 | -0.187% (inactive) | – |
| O=C(c1ccc(F)cc1)C1CCN(CCn2c(=O)[nH]c3ccccc3c2=O)CC1 | -2.69% (inactive) | – |
| C[C@H]1c2cccc(O)c2C(O)=C2C(=O)[C@]3(O)C(O)=C(C(N)=O)C(=O)[C@@H](N(C)C)[C@@H]3[C@@H](O)[C@@H]21 | -4.45% (inactive) | – |
| Cn1ccc2cc3c(cc21)CCN3C(=O)Nc1cccnc1 | -1.28% (inactive) | – |
| CCOC(=O)Nc1ccc(NCc2ccc(F)cc2)nc1N | -7.69% (inactive) | – |
